The source of these data is PubChem BioAssay (NCATS).

Several values for one entry are separate records, joined by “and”; a condition that tells them apart may be missing. Identical values can stand only once. Records with an inconclusive call do not appear. Entries that show only a call come without a potency. More than one record can exist for a structure, and the calls need not agree. Activity calls are given as the source filed them. The call rests on the fitted dose curve.
Potency means the concentration at half of the fitted maximal effect.

This experiment is described as follows: Primary qHTS to identify inhibitors of SARS-CoV-2 cell entry (AID 1645846). Further: nearly all actives have a fitted effect of over 45% in size. Particulars: SARS-CoV-2 pseudovirus cell entry assay, luminescence; activity change, negative = inhibition: at 57.1 µM (top of the series) unless noted; series mostly up to 57.1 µM. Put shortly: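 HEK293 cells stably expressing human ACE2, pre-treated 1 h with compound, then infected with MLV particles pseudotyped with Wuhan-Hu-1 spike (C-terminal 19-aa truncation). Luciferase luminescence after 48 h at 37 °C, normalised to spike PP and bald PP.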
In the case of `CCOC(=O)c1ccc(N)cc1`, the compound was called inactive.

In the case of `COC(=O)C1=C(C)NC(C)=C(C(=O)OCCc2ccc(N3CCN(C(c4ccccc4)c4ccccc4)CC3)cc2)C1c1cccc([N+](=O)[O-])c1` (centres undefined), the activity change, negative = inhibition was -16.7%.

For `CO/N=C(/C(=O)N[C@@H]1C(=O)N2C(C(=O)OCOC(=O)C(C)(C)C)=C(C)CS[C@H]12)c1csc(N)n1`, the activity change, negative = inhibition is -24.9%.

For `NC(N)=NC(=O)Cc1c(Cl)cccc1Cl`, the result was inactive.

For `COc1ccc(-c2ccc3cc(C(=O)O)ccc3c2)cc1C12CC3CC(CC(C3)C1)C2`, the activity change, negative = inhibition is -13.5% and -15.7%.

Regarding `O=c1[nH]c(=O)n([C@H]2O[C@H](CO)[C@@H](O)[C@@H]2O)cc1/C=C\Br`, the compound was called inactive.

`CCCCCCCCCCCCCCCCCC(=O)O`: the activity change, negative = inhibition was -6.11%.

Consider `O=C(O)CCCCC(=O)O`, for which the result was inactive.

Consider `O=C(O)/C=C(\CC(=O)O)C(=O)O`, for which the activity change, negative = inhibition is 0.545%.

On to `CCN1CCCC1CNC(=O)c1cc(S(=O)(=O)CC)c(N)cc1OC` (centres undefined), for which the activity change, negative = inhibition was 4.53% and -0.585%.

Take `Oc1ccc(OCc2ccccc2)cc1`: the Potency result is “inactive and 3.16 µM (active)”.

Regarding `CC(=O)Oc1cc(C(C)C)c(OCCN(C)C)cc1C`, the compound was called inactive.

Consider `NC(=O)c1ncn([C@@H]2O[C@H](CO)[C@@H](O)[C@H]2O)c1O`, for which the Potency result is “inactive”.

As for `CC(C)CN(C[C@@H](OP(=O)(O)O)[C@H](Cc1ccccc1)NC(=O)O[C@H]1CCOC1)S(=O)(=O)c1ccc(N)cc1`, the activity change, negative = inhibition was -18.7%.

Regarding `O=C(O)c1cc(=O)c2c(OCC(O)COc3cccc4oc(C(=O)O)cc(=O)c34)cccc2o1`, the Potency result was “inactive”.

In the case of `Cc1c(I)c(=O)n(-c2ccccc2)n1C`, the result was inactive.

With `Clc1cccc(C(c2ccc3nc[nH]c3c2)n2ccnc2)c1` (centres undefined), the outcome was inactive.

Take `C[C@@H]1[C@H](O)[C@@H](C)/C=C/C=C\C=C\C=C\C=C\C=C\C=C\[C@H](O[C@@H]2O[C@H](C)[C@@H](O)[C@H](N)[C@@H]2O)C[C@@H]2O[C@](O)(C[C@@H](O)C[C@@H](O)[C@H](O)CC[C@@H](O)C[C@@H](O)CC(=O)O[C@H]1C)C[C@H](O)[C@H]2C(=O)O` (stereo in doubt): the result was inactive.

With `CCCC(=O)O[C@]1(C(=O)CO)CC[C@H]2[C@@H]3CCC4=CC(=O)CC[C@]4(C)[C@H]3[C@@H](O)C[C@@]21C`, the activity change, negative = inhibition was -10%.

Take `O=C(O)CCC(=O)O`: the call was inactive.

`Oc1ccccc1`: the result was inactive.

As to `NC(CS)C(=O)O` (centres undefined), the activity change, negative = inhibition was -4.89%.

As to `CC1(C)O[C@@H]2C[C@H]3[C@@H]4CCC5=CC(=O)C=C[C@]5(C)[C@@]4(F)[C@@H](O)C[C@]3(C)[C@]2(C(=O)CO)O1`, the Potency entry is “inactive”.

Take `CC(C)C(=O)c1c(C(C)C)nn2ccccc12`: the compound was classed as inactive.

Take `COCC(=O)Nc1c(I)c(C(=O)NCC(O)CO)c(I)c(C(=O)N(C)CC(O)CO)c1I` (centres undefined): the compound was called inactive.

For `C[C@@H]1C[C@H]2[C@@H]3C[C@H](F)C4=CC(=O)C=C[C@]4(C)[C@@]3(F)[C@@H](O)C[C@]2(C)[C@@]1(O)C(=O)CO`, the compound was classed as inactive.

`O=C(CO)[C@@H](O)[C@H](O)[C@@H](O)CO`: the activity change, negative = inhibition was -14.3%.

`CN(C)CCOC(=O)C(c1ccccc1)C1(O)CCCC1` (centres undefined): the activity change, negative = inhibition amounted to 1%.

For the compound `O=C(COCCOCCOCC(=O)Nc1c(I)cc(I)c(C(=O)O)c1I)Nc1c(I)cc(I)c(C(=O)O)c1I`, the outcome was inactive.

As for `OC[C@H]1O[C@@H](n2cnc3c2NC=NC[C@H]3O)C[C@@H]1O`, the activity change, negative = inhibition was -15% and -28%.

Take `N[C@@H](Cc1cc(I)c(Oc2ccc(O)c(I)c2)c(I)c1)C(=O)O`: the compound was called inactive.

For the compound `O=c1c(-c2ccc(O)cc2)coc2cc(O)cc(O)c12`, the activity change, negative = inhibition is -23.9% [at 114 µM].

In the case of `CN(CC1(C)CCCO1)S(=O)(=O)c1ccc(Cl)c(S(N)(=O)=O)c1` (centres undefined), the activity change, negative = inhibition was -32.6%.

`C/C=C1\[C@H]2C=C(C)C[C@]1(N)c1ccc(=O)[nH]c1C2`: the outcome was inactive.

As to `COc1cc(C)c(Cc2cnc(N)nc2N)cc1OC`, the result was inactive.

Turning to `COc1cc2c3cc1Oc1cc(ccc1O)C[C@@H]1c4c(cc(OC)c(O)c4Oc4ccc(cc4)C[C@@H]3N(C)CC2)CC[N+]1(C)C`, the compound was called inactive.

Regarding `Cc1cc(O)cc(C)c1Cl`, the compound was classed as inactive.

Consider `O=c1cc[nH]c(=O)[nH]1`, for which the activity change, negative = inhibition is -14.8%.

Regarding `CN1CCC[C@@H]1c1cccnc1`, the compound was called inactive.
